Drawing on PubChem BioAssay (EPA / NIEHS), this text covers outcome and AC50 for 40 compounds.

The structures appear in SMILES notation. The source made the active and inactive calls. Rule for the calls: active = hit-call score of the fitted dose curve at least 0.9, where 1 is the maximum; inactive = score below 0.9.

In the experiment the target is Myc proto-oncogene protein (Homo sapiens) (UniProt P01106). Nature of the experiment: ATG_Myc_CIS: Attagene CIS-FACTORIAL HepG2 Assay for human Myelocytomatosis (Myc) Proto-Oncogene Transcription Factor (AID 2282990). The settings on record: HepG2, Attagene cis-reporter transcription factor activity; actives raise or lower the signal. The method, then: ATG_CIS is a cell-based, multiplexed-readout assay that uses HepG2, a human liver cell line, with measurements taken at 24 hours after chemical dosing in a 24-well plate.ATG_Myc_CIS is one of 52 assay component(s) measured or calculated from the ATG_CIS assay. It is designed to make measurements of mRNA induction, a form of inducible reporter, as detected with fluorescence intensity signals by Reverse transcription polymerase chain reaction (RT-PCR) and Capillary electrophoresis technology.Data from the assay component ATG_Myc_CIS was analyzed into 1 assay endpoint. This assay endpoint, ATG_Myc_CIS, was analyzed with bidirectional fitting relative to DMSO as the negative control and baseline of activity. Using a type of inducible reporter, measures of mRNA for gain or loss-of-signal activity can be used to understand the reporter gene at the transcription factor-level as they relate to the gene MYC. Furthermore, this assay endpoint can be referred to as a primary readout, because this assay has produced multiple assay endpoints where this one serves a reporter gene function. To generalize the intended target to other relatable targets, this assay endpoint is annotated to the dna binding intended target family, where the subfamily is basic helix-loop-helix leucine zipper.
Sequence of Myc proto-oncogene protein (Homo sapiens) (P01106 whole entry, looked up): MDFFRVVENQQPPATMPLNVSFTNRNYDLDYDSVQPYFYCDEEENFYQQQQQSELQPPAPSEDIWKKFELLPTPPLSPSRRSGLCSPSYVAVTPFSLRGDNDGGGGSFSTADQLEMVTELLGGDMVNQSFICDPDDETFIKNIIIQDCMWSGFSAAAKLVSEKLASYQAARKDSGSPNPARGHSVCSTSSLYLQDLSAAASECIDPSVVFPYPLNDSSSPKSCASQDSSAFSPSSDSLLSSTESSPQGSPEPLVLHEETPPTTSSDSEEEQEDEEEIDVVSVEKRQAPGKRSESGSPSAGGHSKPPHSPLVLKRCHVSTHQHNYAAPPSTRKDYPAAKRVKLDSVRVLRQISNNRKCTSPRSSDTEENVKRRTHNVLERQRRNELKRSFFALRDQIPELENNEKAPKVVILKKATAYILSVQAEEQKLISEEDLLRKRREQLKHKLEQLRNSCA
Human liver HepG2 cells are transiently transfected with multiple reporter transcription units (MRTUs) in 6-well plates using FuGene 6 reagent (Roche; 3 ml FuGene/1 mg DNA). The MRTU constructs are regulated by a cis-regulating element (promoter). […] A major difference between the CIS and TRANS system is that in CIS activities of endogenous TFs are measured, whereas the TRANS assay evaluates changes in activities of exogenous, chimeric NR-Gal4 proteins. […] At the end of 24 hour incubation, total RNA was isolated using TriZol reagent (Invitrogen). The isolated RNA is then reverse-transcribed using oligo(dT) primer and Mo-MLV reverse transcriptase (Invitrogen) with DNAse I (Ambion) treatment for 30 min. The one-tenth of the produced cDNA was amplified by PCR using Taq DNA polymerase (Invitrogen) and two reporter sequence-specific primers. The PCR products were fluorescently labeled by primer extension with 6-arboxyfluorescein (6-FAM) 5'-labeled reporter sequence-specific primer (2 min at 95 C, 20 s at 68 C and 10 min at 72 C) and these products were digested with 5U of HpaI (New England Biolabs) for 2h at 37 C. The fragments were purified using Qiaquick PCR columns (Qiagen), analyzed on an ABI 3130xL genetic analyzer (Applied Biosystems) with peak positions identified by using a set of X-rhodamine (ROX)-labeled MapMarker1000 molecular weight standards (BioVentures). The raw capillary electrophoresis data was processed using Attagraph software (Attagene).
In the case of `O=c1cc(-c2ccccc2)oc2cc(O)cc(O)c12`, the result was inactive.
Take `O=C(O)c1ccc([N+](=O)[O-])cc1`: the outcome was inactive.
As to `O=Nc1ccc(Nc2ccccc2)cc1`, the result was inactive.
The same measure, in the same setting: as for `CC(C)(CO)[N+](=O)[O-]`, the entry is “inactive”.
As for `O=Cc1ccc(Cl)c([N+](=O)[O-])c1`, the AC50 was 100 µM (active).
On to `O=[N+]([O-])c1ccc(C=Cc2ccc([N+](=O)[O-])cc2S(=O)(=O)O)c(S(=O)(=O)O)c1`, for which the outcome was inactive.
As to `Cc1ccc(C(=O)c2cc(O)c(O)c([N+](=O)[O-])c2)cc1`, the compound was classed as inactive.
With `COC(C(=O)O)c1ccccc1` (stereo not given), the outcome was inactive.
Same read-out and setting: as for `O=C[C@@H](O)[C@H](O)[C@H](O)CO`, the entry is “inactive”.
For the compound `Clc1sc(Cl)c(Cl)c1Cl`, the compound was classed as inactive.
Regarding `CC(O)C(C)O` (stereo not given), the outcome was inactive.
In the case of `O=[N+]([O-])c1cc(C(F)(F)F)ccc1Cl`, the compound was classed as inactive.
Regarding `N#Cc1ccccc1`, the compound was classed as inactive.
As for `C=CC(C)(CCC=C(C)C)OC=O` (stereo not given), the outcome was inactive.
For the compound `Sc1nc(S)nc(S)n1`, the compound was classed as inactive.
Turning to `Cc1ccc(C(=O)O)o1`, the call was inactive.
On the same count and under the same terms, as for `COc1ccc(O)cc1`, the entry is “inactive”; as for `Cc1ccc2ccccc2n1`, “inactive”; as for `CC1CC(OC(=O)c2ccccc2O)CC(C)(C)C1` (stereo not given), “inactive”.
With `C=O`, the compound was called inactive.
As to `O=C1CCCCCCCCCCOCCCCO1`, the call was inactive.
The same measure, in the same setting: to `O=C(O)CCCCCCCC(=O)O` belongs “inactive”; to `C=C(C)[C@@H]1CC[C@@H](C)C[C@@H]1O`, “inactive”; to `OC1C(O)C(O)C(O)C(O)C1O` (stereo not given), “inactive”.
Consider `CCCCCCCCC`, for which the outcome was inactive.
As to `C=C(C)C(=O)O[C@H]1C[C@@H]2CC[C@@]1(C)C2(C)C`, the compound was classed as inactive.
`CC(C)(C#N)c1cc(Cn2cncn2)cc(C(C)(C)C#N)c1`: the compound was called inactive.
For `c1ccc2[nH]ccc2c1`, the compound was classed as inactive.
The same measure, in the same setting: to `COc1ccc(Cl)cc1C` belongs “inactive”; to `CCCCOCCOCCSC#N`, “inactive”; to `COC(C)CCO` (stereo not given), “inactive”.
In the case of `CCCCCC(CO)CCC` (stereo not given), the call was inactive.
`O=C1C(c2[nH]c3ccc(S(=O)(=O)O)cc3c2O)=Nc2ccc(S(=O)(=O)O)cc21`: the result was inactive.
With `CC(C)c1cccc(O)c1`, the call was inactive.
Turning to `COC(=O)C1=C(C)NC(C)=C(C(=O)OCCN(C)Cc2ccccc2)C1c1cccc([N+](=O)[O-])c1` (stereo not given), the call was inactive.
Turning to `Nc1nc2ccc([N+](=O)[O-])cc2s1`, the compound was classed as inactive.
As to `CC(C)(COC(=O)c1ccccc1)COC(=O)c1ccccc1`, the call was inactive.
Take `O=C(O)CCCCC1CCSS1` (stereo not given): the compound was called inactive.
Regarding `CCCCC[Si](OCC)(OCC)OCC`, the outcome was inactive.
On the same count and under the same terms, to `C=CC(=O)OCCOCCOCC` belongs “inactive”.

For orientation: AC50 means the midpoint of the concentration-response curve, whichever way the signal moves.
